Shiga toxin inh = A qHTS for Small Molecule Inhibitors of Shiga Toxin | Vero cells, Shiga toxin protein synthesis inhibition reporter | inhibition, % at 38.7 µM | actives 9.2% (n = 290,000); in the data active = inhibition mostly above about 28%, no sharp cut-off; inactive = mostly below about 43%; also: 0% is about no effect
Cycloheximide cs = Cycloheximide Counterscreen for Small Molecule Inhibitors of Shiga Toxin; cell reporter, cycloheximide protein synthesis inhibition counterscreen; max response, %; actives 12% (n = 300,000); AID 2314, 2010; in the data active = max response mostly above about 13%, no sharp cut-off; inactive = mostly below about 14%; also: read at 38.3 µM for the half of the compounds with a filed dose; 0% is about no effect
FBPA Giardia inh = qHTS Assay for Inhibitors of Fructose-1,6-bisphosphate Aldolase from Giardia Lamblia; actives 0.71% (n = 290,000); A8B2U2; Potency, µM (series often up to 59.6 µM), for inactives: at the top dose activity, negative = inhibition, usual class: inhibitors; purified Giardia FBPA; also: potency is read from the fitted curve at half-maximal effect; % is scaled to controls: 0 for no effect and ±100 for the full control effect; nearly all actives have a fitted effect of over 55% in size
Target sequence (A8B2U2 whole entry, looked up): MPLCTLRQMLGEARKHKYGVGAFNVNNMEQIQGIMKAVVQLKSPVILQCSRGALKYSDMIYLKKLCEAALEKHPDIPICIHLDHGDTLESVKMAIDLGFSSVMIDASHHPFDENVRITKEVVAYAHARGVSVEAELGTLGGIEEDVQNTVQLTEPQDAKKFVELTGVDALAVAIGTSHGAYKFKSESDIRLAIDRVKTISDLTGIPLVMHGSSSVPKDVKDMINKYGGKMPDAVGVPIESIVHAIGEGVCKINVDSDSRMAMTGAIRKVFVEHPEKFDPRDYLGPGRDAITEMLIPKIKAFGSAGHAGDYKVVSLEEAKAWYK
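Giardia FBPA (40 nM reagent) was preincubated 10 min at RT with compound (up to 57.5 uM final), then substrate plus GAPDH/TPI/NAD/arsenate coupling system with diaphorase/resazurin was added; resorufin fluorescence (525/598 nm) was read after 20 min.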
LmPK inhibitor = qHTS Assay for Inhibitors of Leishmania Mexicana Pyruvate Kinase (LmPK); purified LmPK, Kinase-Glo ATP luminescence, 1 h; Potency, µM (series often up to 57.5 µM), for the others: top-dose activity change, negative = inhibition, most hits filed as inhibitors; actives 0.37% (n = 290,000); AID 1721, 2009; also: potency is read from the fitted curve at half-maximal effect; % is scaled to controls: 0 for no effect and ±100 for the full control effect
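In 50 mM imidazole pH 7.2 with 7 mM MgCl2, LmPK (0.1 nM) turned over PEP (0.5 mM) and ADP (0.1 mM) for 1 h at room temperature. Luciferase read-out of ATP.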
NS1 function inh = qHTS Assay for Inhibitors of Influenza NS1 Protein Function; Potency, µM (highest dose often 46.1 µM), inactives show at the top dose activity, positive = more growth; actives 0.4% (n = 270,000); AID 2326, 2010; calls by dose curve; also: potency is read from the fitted curve at half-maximal effect; actives are rising curves; nearly all actives have a fitted effect of over 50% in size
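In this qHTS, NS1 from influenza A is expressed in budding yeast, where it slows growth. Cells are switched from glucose to 2% galactose medium (pH 6.0, -URA), treated with compound, and growth recovery is read at OD600.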
The depositor's hits bear a star; ? = inconclusive; / = no result given; [ ] = remark or other dose. Shown are actives, neighbours in structure and some others; about 14% of the full set was active somewhere. Unless noted, calls follow the shape of the dose curve; as a rule, active = well fitted curve in the direction sought with a large enough effect; inconclusive = small, poorly fitted or top-dose-only effect, or another doubt; inactive = no such curve, though single readings can be large; an effect the other way counts as inactive or inconclusive.

SMILES	Shiga toxin inh	Cycloheximide cs	FBPA Giardia inh	LmPK inhibitor	NS1 function inh
Cc1cc(C(=O)Nc2nnc(C3CCCCC3)s2)no1	39.6	16.4	3.7%	-2.1%	-114.0%
Cc1ccc(-c2csc(NC(=O)c3ccco3)n2)cc1C	148.6*	33.8*	9.8%	6.0%	-68.9%
COC(=O)c1cc(S(=O)(=O)N2CCOCC2)c(Cl)cc1N1CCOCC1	4.3	-4.0	2.8%	-0.8%	0.5%
Cc1cc(C)c2nc(SCC(=O)Nc3cc(C)on3)c(C#N)cc2c1	-3.7	-1.5	3.8%	1.2%	-0.2%
O=C(Nc1ccc(Cl)cc1)c1ccc(-c2ccccn2)s1	71.6*	41.9*	5.4%	0.8%	5.0%
COc1ccc(C(=O)Nc2cccc(-c3nnc(-c4ccco4)o3)c2)cc1	56.6	30.7*	1.3%	1.7%	-17.3%
NC(=O)C1=C[C@H](c2ccc(Br)cc2)C[C@H](OCc2ccc(CO)cc2)O1	56.4*	24.8*	-28.9%	5.8%	1.3%
O=C1CCN(C(=O)Cc2ccccc2[N+](=O)[O-])CC1	-8.8	1.4	8.8%	0.2%	/
COCCCNC(=O)Cc1c(C)c2c(cc(C)c3c(C(C)(C)C)coc32)oc1=O	7.1	2.3	8.1%	-4.9%	9.1%
Cc1c(/C=C/C(=O)c2ccccc2)cnn1C	179.5*	52.5*	/	?	-39.1%
CC1(C)COC(/C=C/c2ccc([N+](=O)[O-])cc2)=N1	83.9*	55.7*	5.6%	3.9%	-32.2%
Cc1nn(C)c(C)c1CNC(=O)/C=C/c1ccccc1F	-8.0	-4.9	0.7%	-2.5%	-2.9%
C=CCO/N=C(/C)c1ccc(Oc2cnccn2)cc1	47.3*	27.4*	-3.4%	-5.9%	/
O=C(COC(=O)/C=C/c1cccs1)Nc1nc(-c2cccc(Br)c2)cs1	4.1	6.4	6.9%	-0.5%	-3.3%
O=C(CSc1ccc(-c2cccs2)nn1)N1CCCCCC1	44.1*	20.0*	4.0%	-5.3%	1.5%
O=C(O)CSc1nc2ccccc2o1	78.5	30.5*	13.3%	4.2%	2.1%
O=C(Nc1nc2c(F)cccc2s1)C1CC1	53.7*	36.3*	3.5%	-6.9%	-25.8%
Cc1cc(I)ccc1Nc1c(C(=O)NOCC2CC2)cc(F)c(F)c1F	58.2*	16.7*	0.5%	/	/
COC(c1ccccc1)c1nnc(CCC(=O)N2CCN(Cc3cccs3)CC2)o1 (centres undefined)	25.5	2.2	-6.5%	14.3%	1.1%
Fc1ccc(/C=N/N2CCOCC2)c(F)c1	38.3	21.5*	3.4%	2.2%	/
Nc1cc(C(=O)O)c(N)c2c1C(=O)c1ccccc1C2=O	-6.5	-4.5	?	25.1µM*	-33.8%
Fc1cccc(CNc2ncnc3cc(Cl)ccc23)c1F	-4.5	-3.7	15.7%	0.4%	-62.1%
CC(=O)N/N=C/c1ccccc1OCCOc1cccc(C)c1	-7.5	1.6	2.2%	-1.9%	-36.1%
Clc1ccc(-c2ccc(CNCC3CCCO3)o2)cc1 (centres undefined)	96.5*	35.1*	-8.6%	1.9%	-2.7%
COc1ccc(CCNC(=O)c2cccs2)cc1	47.7*	31.7*	-2.8%	-2.0%	-17.9%
SMILES	Shiga toxin inh	Cycloheximide cs	FBPA Giardia inh	LmPK inhibitor	NS1 function inh
O=C(N/N=C/c1ccncc1)C1CC1C(=O)N/N=C/c1ccncc1 (centres undefined)	-5.7	4.7	-2.9%	-4.3%	7.1%
Cc1ccc(S(=O)(=O)NC(=O)O[C@@H]2C(=O)c3cc(Br)ccc3O[C@H]2c2ccc3c(c2)OCO3)cc1	/	/	3.9%	/	/
CC(C)(C)NC(=O)COC(=O)c1ccccc1OCC(=O)Nc1ccc(Br)cc1	34.8*	17.4*	-3.9%	-3.7%	-8.1%
COc1ccc(CCNC(=O)c2cnc3n(c2=O)CCS3)cc1OC	-2.8	2.0	-2.7%	-1.3%	-1.1%
O=P(c1ccccc1)(c1ccccc1)c1ccc(O)cc1	-9.7	-1.9	5.7%	3.7%	2.3%
Clc1ccc(-c2nnc(-c3cccnc3)o2)cc1	55.5*	19.6*	-5.3%	-2.1%	-21.3%
O=C(N/N=C/c1ccc(N2CCCCC2)o1)c1ccccc1	75.5*	37.1*	-28.2%	-12.6%	15.0%
CCC(C)c1ccc(NC(=O)c2ccco2)cc1 (centres undefined)	40.0	25.7*	4.3%	-15.8%	-139.6%
Cc1ccc(S(=O)(=O)Nc2nc3ccccc3nc2N2CCN(c3ccccc3F)CC2)cc1	-8.1	-4.0	13.3%	7.1%	?
CCCn1c(SCC(=O)Nc2ccccc2OC)nnc1-c1ccco1	-13.8	-0.6	-4.3%	-5.4%	3.1%
CC12C=C(/C=C/CCc3ccco3)C(C)(C1)[C@H](CCc1ccco1)CC2=O (some centres undefined)	/	/	1.4%	/	/
O=C(Cn1nnc2ccccc21)NCc1ccccc1	63.9*	59.8*	-2.6%	-13.8%	3.6%
COc1ccc(C(=O)c2nccc3ccccc23)cc1	47.7	36.8*	0.5%	0.0%	/
Cc1ccc(/C=N/NC(=O)Cc2c(F)cccc2Cl)s1	78.6*	54.4*	7.1%	-0.4%	-8.0%
O=C(O)c1ccc(N/N=C2/CCCc3ccccc32)cc1	59.3*	33.0*	-1.5%	-2.4%	-7.2%
COC(=O)C/C=C/C(C)C(OCc1cccc(-c2ccccc2)c1)C1CCCCC1 (centres undefined)	/	/	-2.3%[12.9 µM]	/	/
COCC1CCCC1OS(N)(=O)=O (centres undefined)	-5.3	-1.6	18.5%	-2.0%	-2.5%
COc1cc(OC)c(OC)cc1/C=N/NC(=O)CCc1c(C)n[nH]c1C	-12.8	-4.2	-0.4%	-0.3%	1.7%
CCCCCN(C(=O)CCC(=O)OCC(=O)N1C(C)CCCC1C)c1c(N)n(CCCC)c(=O)[nH]c1=O (centres undefined)	23.4	1.5	/	-11.1%	1.6%
COc1ccc(-c2nnc3sc(COc4ccccc4)nn23)cc1	-10.9	-2.8	-5.0%	-0.5%	-51.7%
COc1cc(NC(=O)CN2C(=O)COc3ccc(S(=O)(=O)N4CCOCC4)cc32)cc(OC)c1	-2.3	9.8	4.2%	-4.0%	-5.0%
COc1cccc(CN2CCN(S(=O)(=O)c3ccc(Cl)s3)CC2)c1	31.8	12.6*	/	0.3%	-27.1%
Cn1c(O)c(N=Nc2ccc(F)cc2)c2ccccc21	35.3	39.8*	-6.0%	8.3%	/
COc1ccc(C(Nc2ccccc2)P(=O)(Oc2ccccc2)Oc2ccccc2)cc1 (centres undefined)	56.5*	27.7*	16.9%	4.9%	9.6%
O=C(N/N=C\c1c[nH]c2ccccc12)c1ccc(O)cc1	63.2*	39.2*	8.4%	0.5%	0.7%
O=C(Nc1cccc(F)c1)N1CC[C@@]2(CCCN(C(=O)c3cccc(F)c3)C2)C1	/	/	0.3%	/	/
CC(=O)Oc1cc(OC(C)=O)c2c(c1)OC(c1ccc(OC(C)=O)c(OC(C)=O)c1)C(OC(C)=O)C2 (centres undefined)	/	/	0.4%	/	/
O=C(Nc1ccc(Br)c2ccccc12)c1ccc2ccccc2c1O	44.4*	21.6*	-29.2%	3.0%	-64.5%

Source: PubChem BioAssay
